Test results reported in PubChem BioAssay (Tox21).
Calls of active or inactive are those of the source. Calls follow the shape of the dose curve; as a rule, active = well fitted curve in the direction sought with a large enough effect in the repeat runs; inconclusive = weak or mixed curves; inactive = flat fitted curve, though single readings scatter.

Test: qHTS assay to test for compound auto fluorescence at 590 nm (red) in HEK293 cell free culture (AID 720683)
Settings: cell-free medium autofluorescence, Ex540/Em590 red; series mostly up to 91.3 µM
Text: U.S. Tox21 Program National Center for Advancing Translational Sciences [NCATS] NIH Chemical Genomics Center [NCGC] U.S. Environmental Protection Agency [EPA] National Institutes of Environmental Health Sciences [NIEHS] National Toxicology Program [NTP] U.S. Food and Drug Administration [FDA] Tox21 Assay Overview: Compound auto fluorescence often interferes with screening of the compound library against various biological targets and signaling pathways. Some of these compounds may have fluorophoric properties. Such properties may interfere with the assay outputs resulting in false positives and/or negatives. To decrease such complications and ensure the compound activities are relevant in terms of biological response, the Tox21 10K compound library was screened for auto fluorescence. From the fluorophores used as reporter signals in our screening assays, the auto fluorescence equivalencies of compounds against three fluorophores have been evaluated: Triamterene, Fluorescein and Rose Bengal sodium for blue, green and red fluorescence, respectively. The fluorescence intensities were measured using Excitation/Emission wavelengths at 405/460nm, 485/535nm and 540/590nm for blue, green and red labels, respectively. This assay includes the red fluorescence data.
Tox21 Assay Protocol Summary: 5 uL of culture medium (DMEM containing 10% FBS) per well was dispensed into black wall/clear bottom 1536-well plates using a Multidrop Combi Dispenser (ThermoFisher Scientific, Waltham, MA). After 23 nL compound or DMSO vehicle was transferred into assay plate by a pintool work station (Kalypsys, San Diego, CA), fluorescence intensities in the assay plates were measured by an Envision (PerkinElmer, Shelton, CT) plate reader using three labels for measuring blue, green and red fluorescence at […] 460, 535 and 590nm respectively.
% is scaled to controls: 0 for no effect and ±100 for the full control effect.

SMILES | outcome | fluorescence, % of fluorescent control
CSc1nc(N=[N+]=[N-])nc(NC(C)C)n1 | inactive | –
COCC(=O)N(c1c(C)cccc1C)N1CCOC1=O | inactive | –
CCNc1nc(NC(C)C)nc(OC)n1 | inactive | –
ClC(Br)Br | inactive | –
ClC(Cl)(Cl)C(Cl)(Cl)Cl | inactive | –
CC(CCc1ccccc1)NC(C)C(O)c1ccc(O)cc1 (stereo not given) | inactive | –
Cc1ccccc1CO[C@@H]1C[C@@]2(C(C)C)CC[C@]1(C)O2 | inactive | –
CC1CCC(=O)O1 (stereo not given) | inactive | –
CCN(Cc1ccc(Cl)nc1)/C(=C/[N+](=O)[O-])NC | inactive | –
CCC/C(=N\OCC)C1=C(O)CC(CC(C)SCC)CC1=O (stereo not given) | inactive | –
CC1CN1P(=O)(N1CC1C)N1CC1C (stereo not given) | inactive | –
N#CCBr | inactive | –
CCCSP(=O)(OCC)Oc1ccc(Br)cc1Cl (stereo not given) | inactive | –
C#C[C@]1(O)C=C[C@H]2[C@@H]3CCC4=CC(=O)CC[C@@H]4[C@H]3CC[C@@]21CC | inactive | –
C[C@]1(O)CC[C@H]2[C@@H]3CCC4=CC(=O)CC[C@]4(C)[C@@]3(F)[C@@H](O)C[C@@]21C | inactive | –
COC(=O)COc1ccc(Cl)cc1Cl | inactive | –
CCOC(=O)NC(=S)Nc1ccccc1NC(=S)NC(=O)OCC | inactive | –
CCCCOP(=O)(O)OCCCC | inactive | –
CN1C(=S)CN=C(c2ccccc2)c2cc(Cl)ccc21 | inactive | –
COc1ncc(F)c2nc(S(=O)(=O)Nc3c(F)cccc3F)nn12 | inactive | –

SMILES | outcome | fluorescence, % of fluorescent control
CNC(=O)Oc1cccc(C(C)C)c1 | inactive | –
CC1(C)CON(Cc2ccccc2Cl)C1=O | inactive | –
CC(C)CP(=S)(S)CC(C)C | inactive | –
CNC(=O)Oc1c(C(C)(C)C)cc(C)cc1C(C)(C)C | inactive | –
Fc1ccc(C2(Cn3cncn3)OC2c2ccccc2Cl)cc1 (stereo not given) | inactive | –
ClCC(Cl)Cl | inactive | –
CNC(=O)O/N=C(\C)SC | inactive | –
COc1cc(OC)nc(Sc2cccc(Cl)c2C(=O)O)n1 | inactive | –
Cc1ncc2n1-c1ccc(Cl)cc1C(c1ccccc1F)=NC2 | inactive | –
CN1CCC(O)(c2ccc(F)cc2)C(C(=O)c2ccc(F)cc2)C1 (stereo not given) | inactive | –
CCOP(=S)(Oc1cnc(C(C)(C)C)nc1)OC(C)C (stereo not given) | inactive | –
O=C(CCCN1CCC(n2c(=O)[nH]c3ccccc32)CC1)c1ccc(F)cc1 | – | -0.0219% [at 18.6 µM] (inactive)
CCc1cc2c(s1)-n1c(C)nnc1CN=C2c1ccccc1Cl | inactive | –
CC(C)(C)OC(=O)c1ncn2c1[C@@H]1CCCN1C(=O)c1c(Br)cccc1-2 | inactive | –
O=C(N[C@H]1CN2CCC1CC2)c1cc2ccoc2cn1 | inactive | –
CCC(=O)c1ccccc1 | inactive | –
CN/C(=N\[N+](=O)[O-])NCC1CCOC1 (stereo not given) | inactive | –
Cc1cc(C)c(C(=O)P(=O)(C(=O)c2c(C)cc(C)cc2C)c2ccccc2)c(C)c1 | inactive | –
CCOP(=S)(OCC)Oc1nc(Cl)n(C(C)C)n1 | inactive | –
CC(C=O)Cc1ccc2c(c1)OCO2 (stereo not given) | inactive | –
